Screening results: PubChem BioAssay, National Center for Advancing Translational Sciences (NCATS)
IMPase cell inh: membrane-permeable compound that blocks inositol monophosphatase; CHO-M1 cells, IP1 accumulation, HTRF TR-FRET ratio; inhibition (IP1 accumulation), % at 46.1 µM; 120,000 tested, under 10 active; AID 901; active = well fitted curve in the direction sought with a large enough effect in the signal ratio, not every such curve was filed as active; inconclusive = small, poorly fitted or top-dose-only effect, or a change in a side signal; inactive = no such curve, though single readings can be large or run the other way; the % refers to the signal ratio;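 also: cells stimulated with carbachol in lithium chloride buffer; higher means more IMPase inhibition seen as more IP1 and lower FRET ratio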
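Seeded CHO-M1 cells were dosed with compound at up to 46 uM, stimulated with carbachol for 30 min, then lysed in IP-One detection reagents. Higher IP1 lowers the TR-FRET signal.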
ALOX12 inhib: inhibitors of human 12-lipoxygenase (ALOX12). P18054. purified 12-hLO, xylenol orange hydroperoxide absorbance. Potency, µM (series often up to 57.1 µM), usual class: inhibitors. 0.12% of 150,000 active. AID 1452; also: nearly all actives have a fitted effect of over 55% in size
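Purified human 12hLO (150 nM), preincubated 15 min with compound, then 40 uM arachidonic acid for 30 min, room temperature, Hepes pH 7.0 with 0.01% Triton X-100. Hydroperoxide detected by ferrous iron/xylenol orange; 573/405 nm absorbance ratio gives reaction progress.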
15-hLO-2 inh: 15-hLO-2 (ALOX15B) enzyme inhibition. O15296. purified 15hLO-2, xylenol orange hydroperoxide absorbance. Potency, µM (doses to about 57.1 µM), actives largely listed as inhibitors. 0.56% of 110,000 active; also: nearly all actives have a fitted effect of over 60% in size
Target sequence (O15296 whole entry, looked up): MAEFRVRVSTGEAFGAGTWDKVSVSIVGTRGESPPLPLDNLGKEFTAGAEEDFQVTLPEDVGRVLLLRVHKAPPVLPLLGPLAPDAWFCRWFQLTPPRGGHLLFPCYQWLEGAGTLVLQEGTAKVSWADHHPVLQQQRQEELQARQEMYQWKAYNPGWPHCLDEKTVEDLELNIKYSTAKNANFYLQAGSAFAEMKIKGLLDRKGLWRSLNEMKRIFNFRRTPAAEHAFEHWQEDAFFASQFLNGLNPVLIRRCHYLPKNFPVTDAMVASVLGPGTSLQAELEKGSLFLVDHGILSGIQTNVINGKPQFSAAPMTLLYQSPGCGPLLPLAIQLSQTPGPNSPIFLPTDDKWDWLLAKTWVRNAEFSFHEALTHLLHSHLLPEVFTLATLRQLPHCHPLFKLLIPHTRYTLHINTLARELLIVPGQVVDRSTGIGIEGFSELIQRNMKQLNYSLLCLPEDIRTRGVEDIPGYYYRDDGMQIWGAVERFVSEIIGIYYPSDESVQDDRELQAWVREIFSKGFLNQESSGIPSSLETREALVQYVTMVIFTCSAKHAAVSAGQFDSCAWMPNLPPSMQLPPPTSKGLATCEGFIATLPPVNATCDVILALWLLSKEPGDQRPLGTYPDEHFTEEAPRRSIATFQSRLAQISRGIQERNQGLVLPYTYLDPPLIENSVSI
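Read-out: hydroperoxide product oxidises ferrous iron, measured as xylenol orange complex via the 573-to-405 nm absorbance ratio after 30 min. Reaction: 50 nM enzyme, 15 min compound preincubation, 45 uM arachidonic acid, 90 min RT, Hepes pH 7.5 with Triton X-100.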
HPGD block: HPGD (human) dehydrogenase inhibition | P15428 | purified HPGD, NADH fluorescence kinetic, PGE2 substrate | Potency, µM, actives largely listed as inhibitors | 4.3% of 150,000 active | AID 894; active = well fitted inhibition curve with a large enough effect, not every such curve was filed as active; inconclusive = small, poorly fitted or top-dose-only effect, or another doubt; inactive = no such curve, though single readings can be large or run the other way
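20 nM HPGD preincubated 15 min at room temperature with compound in 50 mM Tris-HCl pH 8, 0.01% Tween 20. Started with 1 mM NAD+ and 30 uM prostaglandin E2; NADH fluorescence (360/450 nm) read 5 times over 30-s intervals, last minus first.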
PNC assembly inh: blocks assembly of the perinucleolar compartment; PC3M PTB-GFP, PNC prevalence imaging, 16 h; active compounds read low; activity change (PNC), negative = inhibition, % at 10 µM; 3.1% of 140,000 active; AID 2417;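 active = readout at or below -70, meaning at least 70% loss of cells showing the perinucleolar compartment, a nuclear body marking cancer cells; inconclusive = readout between -30 and a set limit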
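Read-out is percentage of cells bearing a perinucleolar compartment, from automated 20x imaging of fixed, Hoechst-stained PC3M PTB-GFP cells. Cells were seeded 4 h, then exposed 16 h to compound (23 nl of library stock) in duplicate plates.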
IMPase Li cell: membrane-permeable IMPase blocker, potentiated with lithium | CHO-M1 cells, IP1 TR-FRET (IP-One), carbachol + lithium | Potency, µM (highest dose often 59.4 µM), usual class: inhibitors | 0.35% of 210,000 active | AID 1457;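 also: IP1 builds up when IMPase is blocked and the TR-FRET signal falls; nearly all actives have a fitted effect of over 50% in size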
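CHO-M1, 2000 cells/well, 16–30 h culture; cpd + low Li+, 30 min 37C; lysis with d2-IP1/Eu-anti-IP1 Ab, 10 min RT; TR-FRET 665/620 ratio and 620 channel; AC50 via Hill.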
Large screens that a line does not name were inactive. A selection: hits, their analogues and other compounds. The true share with any hit is near 5.4%. Unless noted, calls follow the shape of the dose curve; as a rule, active = well fitted curve in the direction sought with a large enough effect; inconclusive = small, poorly fitted or top-dose-only effect, or another doubt; inactive = no such curve, though single readings can be large; an effect the other way counts as inactive or inconclusive.

N#Cc1ccccc1NC(=O)Nc1ccc(Cl)cc1	PNC assembly inh -109.4
COc1ccc(/C=N/n2cc(-c3ccc(OC)cc3)nc2N)cc1	PNC assembly inh -129
CCN(CC)S(=O)(=O)c1cccc(-c2nnc(SCC(=O)NCCC3=CCCCC3)n2N)c1	none
O=C1C(Nc2ccccc2)=C(N2CCCCC2)C(=O)c2ccccc21	none
CC(C)c1ccc(Cc2cn3cc(-c4cc5ccccc5oc4=O)nc3s2)cc1	none (no result: ALOX12 inhib, 15-hLO-2 inh, HPGD block, PNC assembly inh, IMPase Li cell)
CCc1cccc(CC)c1NC(=O)CSc1nc2ccc(N3C(=O)C4C5C=CC(C5)C4C3=O)cc2s1 (stereo not given)	HPGD block 8.9µM
CC1CCN(C(=O)c2scc3c2OCCO3)CC1	HPGD block 16µM
COC(=O)c1nnc(C(=O)N(C)Cc2ccccc2)c2[nH]c3ccccc3c12	none (no result: IMPase cell inh, ALOX12 inhib, 15-hLO-2 inh, PNC assembly inh)
COc1ccc2c(c1)C(=O)[C@H](OC(=O)NCc1ccc3c(c1)OCO3)[C@@H](c1ccc(OC)c(Br)c1)O2	none (no result: IMPase cell inh, ALOX12 inhib, 15-hLO-2 inh, PNC assembly inh)
O=C(Cn1sc2ccccc2c1=O)NC12CC3CC(CC(C3)C1)C2	ALOX12 inhib 7.94µM, 15-hLO-2 inh 0.794µM, HPGD block 0.316µM
O[C@@H](c1cc(-c2ccccc2)nc2c1ccc1ccccc12)C1CCCCN1 (stereo not given in full)	none (no result: IMPase cell inh, ALOX12 inhib, 15-hLO-2 inh, PNC assembly inh)
CCC(=O)OCCNc1cc(Sc2nc3ccccc3[nH]2)c2nonc2c1[N+](=O)[O-]	HPGD block 7.08µM (no result: 15-hLO-2 inh)
CCCSc1cc(NCCOC(=O)CCC)c([N+](=O)[O-])c2nonc12	none (no result: 15-hLO-2 inh)
CCN(CC)C(=O)CSc1nc(O)cc(=O)n1-c1ccccc1OC	none
NCCNC[C@H](O)CO	none (no result: IMPase cell inh, PNC assembly inh)
O=C(NCc1ccco1)c1ccc(CNc2c(N3CCCCC3)c(=O)c2=O)cc1	HPGD block 14.1µM (no result: IMPase cell inh, 15-hLO-2 inh)
CC(=O)c1oc2ccccc2c1NC(=O)CCCN1C(=O)c2ccccc2C1=O	IMPase Li cell 13µM
O=C(COC(=O)CCCN1C(=O)c2cccc3cccc(c23)C1=O)Nc1cccc(Br)c1	HPGD block inconclusive (no result: IMPase cell inh, 15-hLO-2 inh)
COc1ccc(S(=O)(=O)N2CCC(C(=O)NC(C)c3ccccc3)CC2)cc1 (stereo not given)	none (no result: ALOX12 inhib, 15-hLO-2 inh, HPGD block, PNC assembly inh, IMPase Li cell)
CC(=O)OCOC(c1ccc2ccccc2c1)P(=O)(OCOC(C)=O)OCOC(C)=O (stereo not given)	none (no result: IMPase cell inh, ALOX12 inhib, 15-hLO-2 inh, HPGD block, PNC assembly inh)
CCOC(=O)c1sc(NC(=O)CNC(=O)Cn2cnc3sc(C)c(C)c3c2=O)nc1C	none
COc1ccccc1-n1c(SCC(=O)Nc2ccc(C)cc2)nc(O)cc1=O	ALOX12 inhib 0.079µM
CC1CCCN(CCC(=O)c2ccc(Br)cc2)C1 (stereo not given)	15-hLO-2 inh inconclusive, HPGD block 3.98µM
COCCOC(=O)c1c(C)oc2ccc(O)c(CN3CCC(C)CC3)c12	PNC assembly inh -109.9
N#Cc1cccc(CS(=O)(=O)c2nc3ccccc3s2)c1	none (no result: IMPase cell inh, ALOX12 inhib, 15-hLO-2 inh, PNC assembly inh)
CCS(=O)(=O)Nc1ccc(-c2nnc(SCC(=O)c3ccc(NC(C)=O)c(OC)c3)o2)cc1	HPGD block 0.79µM
NC(=O)c1nsc(C(=O)N(CCc2ccccc2)C(C(=O)NC2CCCC2)c2ccco2)c1N (stereo not given)	none
COC(=O)c1ccc(NC(=O)CN2C(=O)CCC2=O)cc1	HPGD block 32µM
CC(C)(C)N(NC(=O)OCc1ccccc1)C(=O)c1ccccc1	PNC assembly inh -80 (no result: IMPase cell inh, 15-hLO-2 inh)
COc1cc(/C=C2/C(=O)NN(c3cccc(C)c3)C2=O)ccc1OC(=O)c1ccco1	IMPase cell inh inconclusive, ALOX12 inhib inconclusive, HPGD block 2µM (no result: 15-hLO-2 inh)
CCN(CC)CCCNC(=O)CN1C(=O)CSc2ccc(S(=O)(=O)N3CCOCC3)cc21	PNC assembly inh -113 (no result: IMPase cell inh, 15-hLO-2 inh)
O=c1oc2cc(O)c(Cl)cc2c2ccccc12	IMPase Li cell 7.08µM (no result: IMPase cell inh, 15-hLO-2 inh)
Cc1cc(C(=O)Nc2ccccc2C(F)(F)F)no1	none
CC(C)c1cc(NC(=O)CSc2nnc(-c3ccccc3F)n2C)on1	PNC assembly inh -100
CO[C@@H](NC(N)=O)C(=O)O	none (no result: IMPase cell inh, PNC assembly inh)
COC(=O)C1=CN(Cc2cccs2)C=C(C(=O)OC)C1c1cccc(Cl)c1	none (no result: IMPase cell inh, ALOX12 inhib, 15-hLO-2 inh, HPGD block, PNC assembly inh)
CC1(CC(=O)O)O[C@H]2CCCCC[C@H]2O1 (stereo not given in full) (tested in a mixture with another compound)	none (no result: IMPase cell inh, PNC assembly inh)
O=C(CCCSc1nc(-c2ccco2)cc(C(F)(F)F)n1)NCc1cccs1	HPGD block 18µM, PNC assembly inh inconclusive
